# Laboratory results from the supplement of paper PMC6555819.
# Legend:
# Test in all cases: PBM binding z-score (relative to random genomic background probes); higher = stronger binding; sequences stand for … in GC…GCGATTGACAGCGTAGAATGAAGG
# [1] = tested on: RARb homodimer (NR concentration 270 nM)
# Method in brief: (§1)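 Regression normalization was applied to scanned fluorescence from custom Agilent 4×180K protein-binding microarrays. Before scanning, arrays were incubated 1 h with ligand-free nuclear receptor dimers, and binding was detected with antibodies against each partner (one per run). Binding z-scores use the random background probes as reference.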
# [2] = tested on: RARg:RXRa (NR concentration 270 nM, RXRa partner concentration 90 nM)
# Method in brief: as §1
# [3] = tested on: RARg homodimer (NR concentration 270 nM)
# Method in brief: as §1
# [4] = tested on: RXRa DBDmut IVT, anti-RXR (DBD mutation: RXRa K156A/R161A, NR concentration 90 nM)
# Method in brief: as §1
# [5] = tested on: RXRa homodimer (NR concentration 180 nM)
# Method in brief: as §1
# [6] = tested on: THRa:RXRa (NR concentration 90 nM, RXRa partner concentration 90 nM)
# Method in brief: as §1
# [7] = tested on: THRa homodimer (NR concentration 90 nM)
# Method in brief: as §1
# [8] = tested on: VDR homodimer (NR concentration 270 nM)
# Method in brief: as §1
Sequence,PBM binding z-score [1],PBM binding z-score [2],PBM binding z-score [3],PBM binding z-score [4],PBM binding z-score [5],PBM binding z-score [6],PBM binding z-score [7],PBM binding z-score [8]
CCTACTGGGCCAAAAAGGTCACTGATGCCGATAA,4.56,4.77,4.86,0.0179,4.83,3.07,0.702,1.53
TAGCCTAGGTCATGGGCTAGTATACCACGCGAAC,2.79,4.26,4.32,-0.132,3.45,3.07,0.81,0.156
CCTTACGGGGCACGAGGTTATAGCACGACGAGCG,1.27,2.07,1.74,-0.444,1.92,1.48,0.0456,0.346
TCATACAGGTAAACAGGTGAAAGTCCGTAAGTTA,1.16,0.793,0.447,1.62,1.12,1.05,0.697,0.33
GCATATAGGTAATACAAGGTGAAAGCCCGATTGT,0.51,0.492,0.56,0.379,0.681,4.09,0.763,-0.285
GCTGCTAGGTCAGGCTGGTCAGCTAACGGGTACG,2.55,2.75,4.34,0.391,1.07,1.63,0.201,-0.177
CCTACTGGGCCAAAAGGGTCATTGATGCCGATAA,3.22,3.29,2.71,0.103,3.26,2.17,-0.01,2.72
CTACCAAGGTGAACAAGGTCGTTGGTTACTATTC,2.16,1.79,1.29,1.28,1.87,3.19,1.81,3.03
CCGGCTGGGGCAAGGTTACCATAACGCACAGCCA,1.41,1.14,1.27,-1.12,1.14,1.03,-0.0935,-0.883
ATCTCTAGGTTAGACTCAGTTCAGTGAAGAACGC,1.37,1.4,1.14,1,0.687,1.52,1.21,2.48
CTCGAAAGGTCGCGCTCAGGTGAGTATACCAAAC,3.47,5.54,4.9,2.28,5.79,4.23,1.01,1.35
CAAACTAGGTCGAGGTCAAAGTCGGTTTGTGCCA,4.43,5.24,4.79,2.93,5.63,4.31,3.49,5.19
CGTGCAAGGTCAATGCTAGGTCAGTGAAAGCATT,4.95,7.96,7.27,3.39,5.44,4.64,2.44,2.89
AGTCAAAGTTCTCTAGGTAACGTAAGATTCAGCT,0.137,0.139,0.523,0.597,0.0862,0.903,0.459,0.273
TCTATTAGTTGATTCGGGCAACCGAAACAGCGGA,0.249,0.385,0.285,1.15,0.328,0.247,0.0848,0.228
ATCGAAAGGTCGTGAGGTCAGTATACAGAAAGGC,4.83,6.17,5.53,2.13,6.57,4.25,3.19,3.51
ACAGACAGGTGATGAAGGTAACCCAGGCTATCAT,0.672,0.398,0.392,-0.925,0.473,0.892,0.124,-0.253
TCATATAGCTAAAAGGTGAAAGTCGGTGTGGTAA,1.42,0.817,0.551,0.962,1.4,0.958,0.0793,-0.201
CCTTCCGGGTCAAGGTTATAGCACGGGTGGTACG,3.39,4.76,4.46,0.695,4.97,3.73,2.35,1.72
TCAGACAGGTCAAGGTAACTCAGGTACGCAGTCG,3.61,4.57,4.8,2.07,4.44,3.33,1.49,0.989
CCTACTGGGCCACGAAAGGTCATTGACTCAGTGA,4.8,4.9,4.53,0.581,4.92,3.77,0.711,2.15
CCAGACTGGTGAAAGGTAACTCAGTCTGGTACGC,0.104,0.0585,-0.236,-0.492,0.524,0.18,-0.494,-0.181
CGAACTAGGTCAGAATAGGACAGTGAAGGATGAT,2.16,2.58,3.36,0.702,1.3,2.77,0.0202,-0.245
AGAATGAGGTTACCAAAGAGCAGGGAAACGCTTG,0.563,1.8,1.43,0.987,2.24,2.73,0.573,0.0969
TCAGATAGGTGAAGGTAACTCAGGTACGCAGTCG,0.689,0.578,0.814,1.22,1.08,1.17,0.217,0.382
ACTATTAGTTGCGACGAGGGCAACCGATAGGTTG,0.942,0.259,0.489,0.4,0.472,1.09,0.3,0.643
GCTAGTTGGTCAGTAAAAGGTCACACTCCGGTCG,5.07,5.14,4.48,0.827,5.23,3.58,2.19,1.59
TCATATAGGTAAAGAGGTGAAAGTCCGTAAGTTA,1.56,1.37,0.762,1.73,2.04,1.8,0.621,0.613
